For some of these results: Results with a measured potency or affinity are listed apart.
Key:
Design in all cases: scale not given: direction of the effect not stated beside the values
[1] = biological target: Protein translocase subunit SecA (Escherichia coli (strain K12)) (UniProt P10408); experiment: Assay to Identify E. coli SecA ATPase Inhibitors; assay type: functional; conditions: 30 µM
[2] = biological target: T1, Ubiquitin-activating enzyme e1, putative (Leishmania donovani (strain BPK282A1)) (UniProt E9BSI1); experiment: Leishmania donovani Ubiquitin Activating Enzyme (LdE1); assay type: functional; conditions: 30 µM
T1 sequence (whole entry): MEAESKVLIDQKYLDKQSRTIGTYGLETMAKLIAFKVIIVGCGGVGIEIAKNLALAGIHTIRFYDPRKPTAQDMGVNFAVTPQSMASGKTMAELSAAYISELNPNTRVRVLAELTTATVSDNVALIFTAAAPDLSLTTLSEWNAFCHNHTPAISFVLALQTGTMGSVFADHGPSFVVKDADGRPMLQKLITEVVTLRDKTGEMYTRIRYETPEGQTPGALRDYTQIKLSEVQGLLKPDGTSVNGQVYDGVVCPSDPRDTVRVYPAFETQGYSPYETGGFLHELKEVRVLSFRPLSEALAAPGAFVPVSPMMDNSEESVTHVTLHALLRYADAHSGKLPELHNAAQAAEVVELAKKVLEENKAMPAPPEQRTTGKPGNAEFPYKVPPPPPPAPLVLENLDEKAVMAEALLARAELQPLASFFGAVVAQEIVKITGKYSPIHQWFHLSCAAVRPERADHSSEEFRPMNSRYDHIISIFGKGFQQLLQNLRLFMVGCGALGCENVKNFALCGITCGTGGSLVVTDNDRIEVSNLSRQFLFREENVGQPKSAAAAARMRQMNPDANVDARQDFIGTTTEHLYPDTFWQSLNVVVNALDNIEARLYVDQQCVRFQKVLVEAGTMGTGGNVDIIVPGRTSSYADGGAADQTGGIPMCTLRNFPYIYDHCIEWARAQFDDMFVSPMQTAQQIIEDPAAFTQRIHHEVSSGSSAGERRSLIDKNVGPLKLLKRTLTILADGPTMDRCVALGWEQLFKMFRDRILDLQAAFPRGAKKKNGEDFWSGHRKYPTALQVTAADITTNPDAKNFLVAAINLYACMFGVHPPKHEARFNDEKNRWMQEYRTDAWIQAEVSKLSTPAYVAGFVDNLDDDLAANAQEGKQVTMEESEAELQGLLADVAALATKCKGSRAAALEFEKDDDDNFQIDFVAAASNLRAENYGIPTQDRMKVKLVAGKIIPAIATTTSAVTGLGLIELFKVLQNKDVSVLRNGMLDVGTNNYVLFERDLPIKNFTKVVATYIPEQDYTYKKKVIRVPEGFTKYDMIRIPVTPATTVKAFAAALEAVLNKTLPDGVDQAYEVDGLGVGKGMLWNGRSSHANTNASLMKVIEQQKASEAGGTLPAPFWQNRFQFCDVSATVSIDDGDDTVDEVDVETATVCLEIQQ

[3] = biological target: AMP-activated protein kinase, AMPK (Homo sapiens) (UniProt P54646+O43741+P54619+Q9UGJ0+Q9Y478+Q13131+Q9UGI9); experiment: AMP-dependent Kinase enzyme assay. An in vitro enzyme assay that detects ADP turnover that is directly proportional to AMPK activity. This uses naive AMPK that is activated during the assay with MK-8722; assay type: functional; conditions: 30 µM
[4] = biological target: Sialic acid-binding Ig-like lectin 9 (Homo sapiens) (UniProt Q9Y336); experiment: Hs-Siglec9 ALPHAscreen SOP 20170721; conditions: 10 µM
Sequence of Sialic acid-binding Ig-like lectin 9 (Homo sapiens) (Q9Y336 whole entry): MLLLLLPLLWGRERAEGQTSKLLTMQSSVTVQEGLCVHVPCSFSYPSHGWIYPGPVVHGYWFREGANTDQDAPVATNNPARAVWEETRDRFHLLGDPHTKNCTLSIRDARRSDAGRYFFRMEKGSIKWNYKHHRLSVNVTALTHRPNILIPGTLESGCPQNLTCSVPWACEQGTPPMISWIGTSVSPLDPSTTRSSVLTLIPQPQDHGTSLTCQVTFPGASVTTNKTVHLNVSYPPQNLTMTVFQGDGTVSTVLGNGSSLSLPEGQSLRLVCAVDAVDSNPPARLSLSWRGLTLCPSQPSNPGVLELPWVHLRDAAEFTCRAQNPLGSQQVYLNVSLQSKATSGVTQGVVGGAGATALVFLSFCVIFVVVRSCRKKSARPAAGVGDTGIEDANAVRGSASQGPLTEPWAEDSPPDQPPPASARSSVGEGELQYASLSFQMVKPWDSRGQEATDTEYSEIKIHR

Trypanosoma cruzi = experiment: Trypanosoma cruzi phosphomannomutase and mannose-1-phosphate guanylyltransferase assay; assay type: functional; conditions: 10 µM
[5] = biological target: T2, Arginase-2, mitochondrial (Homo sapiens) (UniProt P78540); experiment: in vitro enzyme assay to detect the production of urea directly proportional to the activity of Arginase II; assay type: functional; conditions: 33.3 µM; further: in the data most compounds retested in dose-response had high values
T2 sequence (whole entry): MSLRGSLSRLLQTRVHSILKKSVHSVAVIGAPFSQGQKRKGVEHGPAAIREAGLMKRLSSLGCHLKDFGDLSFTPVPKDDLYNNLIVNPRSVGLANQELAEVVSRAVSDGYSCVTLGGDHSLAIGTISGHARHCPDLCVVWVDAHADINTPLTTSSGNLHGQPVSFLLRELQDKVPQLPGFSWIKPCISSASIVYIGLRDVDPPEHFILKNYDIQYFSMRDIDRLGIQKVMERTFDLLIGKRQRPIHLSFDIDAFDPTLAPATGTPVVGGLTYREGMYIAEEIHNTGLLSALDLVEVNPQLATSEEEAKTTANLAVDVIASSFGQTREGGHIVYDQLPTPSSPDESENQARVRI

[6] = biological target: T3, Proteasome subunit beta (Trypanosoma cruzi) (UniProt O96673); experiment: Trypanosoma cruzi proteasome chymotrypsin-like activity (TcProtChymo) assay.; further: in the data most compounds retested in dose-response had high values; assay type: functional; conditions: 9.37 µM
T3 sequence (whole entry): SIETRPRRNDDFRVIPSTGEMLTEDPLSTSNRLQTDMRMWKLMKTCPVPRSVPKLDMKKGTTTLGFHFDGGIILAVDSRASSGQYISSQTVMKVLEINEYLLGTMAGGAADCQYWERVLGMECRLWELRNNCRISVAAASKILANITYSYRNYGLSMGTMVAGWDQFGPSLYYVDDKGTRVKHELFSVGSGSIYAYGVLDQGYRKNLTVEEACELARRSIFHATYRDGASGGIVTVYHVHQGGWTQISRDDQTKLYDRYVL

Homo sapiens = organism: Homo sapiens; experiment: To identify inhibition of the IFN signalling (Jak-Stat) pathway via expression of an eGFP reporter gene under the control of an IFN-stimulated response element (ISRE) containing MxA promoter.; assay type: functional; conditions: 30 µM
[7] = biological target: T4, Tyrosyl-tRNA synthetase, putative (Trypanosoma cruzi (strain CL Brener)) (UniProt Q4DSP6); experiment: Trypanosoma cruzi tyrosyl tRNA synthetase (TcYRS) _High Tyrosine SOP; assay type: functional; conditions: 30 µM; further: in the data most compounds retested in dose-response had high values
T4 sequence (whole entry): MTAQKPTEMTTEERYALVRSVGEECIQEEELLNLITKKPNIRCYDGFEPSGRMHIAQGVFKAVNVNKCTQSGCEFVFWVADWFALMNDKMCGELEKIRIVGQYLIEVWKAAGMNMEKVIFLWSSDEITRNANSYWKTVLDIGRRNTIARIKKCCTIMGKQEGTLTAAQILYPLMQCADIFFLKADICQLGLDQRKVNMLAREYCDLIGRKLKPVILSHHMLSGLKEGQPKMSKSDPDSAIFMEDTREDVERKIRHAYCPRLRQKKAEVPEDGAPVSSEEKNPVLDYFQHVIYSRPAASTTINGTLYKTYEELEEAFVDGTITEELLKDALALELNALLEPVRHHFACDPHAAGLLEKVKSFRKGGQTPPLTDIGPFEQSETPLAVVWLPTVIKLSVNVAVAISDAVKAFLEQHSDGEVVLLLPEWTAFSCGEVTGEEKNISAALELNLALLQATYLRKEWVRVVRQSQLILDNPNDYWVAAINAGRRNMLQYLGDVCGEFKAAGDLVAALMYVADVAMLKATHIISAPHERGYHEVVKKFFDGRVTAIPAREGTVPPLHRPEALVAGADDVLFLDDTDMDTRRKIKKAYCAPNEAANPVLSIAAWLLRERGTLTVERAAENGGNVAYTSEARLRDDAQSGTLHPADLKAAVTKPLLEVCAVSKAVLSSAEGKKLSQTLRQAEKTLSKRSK

[8] = biological target: T4, Tyrosyl-tRNA synthetase, putative (Trypanosoma cruzi (strain CL Brener)); experiment: Trypanosoma cruzi tyrosyl tRNA synthetase (TcYRS) SOP; assay type: functional; conditions: 30 µM
[9] = biological target: Chromo domain-containing protein 1 (Saccharomyces cerevisiae (strain ATCC 204508 / S288c) (Baker's yeast)) (UniProt P32657); experiment: ScCHD-1 Enzyme Inhibition Assay; assay type: functional; conditions: 30 µM; further: in the data most compounds retested in dose-response had high values
Sequence of Chromo domain-containing protein 1 (Saccharomyces cerevisiae (strain ATCC 204508 / S288c) (Baker's yeast)) (P32657 whole entry, the tested form may be a part): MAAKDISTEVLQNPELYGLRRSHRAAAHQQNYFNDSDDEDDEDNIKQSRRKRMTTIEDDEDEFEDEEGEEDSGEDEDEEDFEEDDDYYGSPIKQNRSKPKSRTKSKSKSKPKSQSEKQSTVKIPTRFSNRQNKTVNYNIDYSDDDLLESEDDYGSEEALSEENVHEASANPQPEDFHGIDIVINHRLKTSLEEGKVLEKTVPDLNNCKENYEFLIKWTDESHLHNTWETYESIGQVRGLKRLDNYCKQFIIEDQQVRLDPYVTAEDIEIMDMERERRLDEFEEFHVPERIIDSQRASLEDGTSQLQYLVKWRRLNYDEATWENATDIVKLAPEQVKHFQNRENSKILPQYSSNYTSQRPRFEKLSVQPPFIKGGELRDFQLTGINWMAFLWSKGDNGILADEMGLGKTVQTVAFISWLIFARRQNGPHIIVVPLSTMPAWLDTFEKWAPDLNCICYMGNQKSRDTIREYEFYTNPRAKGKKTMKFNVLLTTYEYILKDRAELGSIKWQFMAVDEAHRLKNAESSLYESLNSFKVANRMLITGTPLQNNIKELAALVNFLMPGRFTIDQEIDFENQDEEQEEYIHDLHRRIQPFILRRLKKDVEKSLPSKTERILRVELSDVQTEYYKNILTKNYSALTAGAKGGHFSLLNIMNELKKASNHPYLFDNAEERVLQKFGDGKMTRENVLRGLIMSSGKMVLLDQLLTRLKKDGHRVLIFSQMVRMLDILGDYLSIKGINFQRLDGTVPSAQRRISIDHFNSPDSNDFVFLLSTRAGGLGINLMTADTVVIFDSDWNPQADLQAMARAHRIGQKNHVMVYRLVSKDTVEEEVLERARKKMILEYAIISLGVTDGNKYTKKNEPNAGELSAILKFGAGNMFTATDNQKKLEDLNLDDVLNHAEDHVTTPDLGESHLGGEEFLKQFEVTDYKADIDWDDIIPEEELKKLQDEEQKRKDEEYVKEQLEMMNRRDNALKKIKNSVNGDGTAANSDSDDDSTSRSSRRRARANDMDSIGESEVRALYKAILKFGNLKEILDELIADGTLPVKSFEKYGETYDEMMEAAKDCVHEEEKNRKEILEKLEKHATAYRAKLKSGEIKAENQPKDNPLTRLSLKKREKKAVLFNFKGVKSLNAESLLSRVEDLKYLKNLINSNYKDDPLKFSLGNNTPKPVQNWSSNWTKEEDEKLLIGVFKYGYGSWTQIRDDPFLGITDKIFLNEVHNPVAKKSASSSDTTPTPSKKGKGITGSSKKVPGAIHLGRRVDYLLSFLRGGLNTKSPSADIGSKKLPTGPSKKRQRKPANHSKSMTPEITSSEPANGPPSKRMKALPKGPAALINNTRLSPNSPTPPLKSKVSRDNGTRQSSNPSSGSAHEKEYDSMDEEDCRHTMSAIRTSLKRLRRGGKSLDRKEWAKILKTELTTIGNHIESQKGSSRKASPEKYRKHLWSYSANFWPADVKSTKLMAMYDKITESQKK

Sequence of Protein translocase subunit SecA (Escherichia coli (strain K12)) (P10408 whole entry): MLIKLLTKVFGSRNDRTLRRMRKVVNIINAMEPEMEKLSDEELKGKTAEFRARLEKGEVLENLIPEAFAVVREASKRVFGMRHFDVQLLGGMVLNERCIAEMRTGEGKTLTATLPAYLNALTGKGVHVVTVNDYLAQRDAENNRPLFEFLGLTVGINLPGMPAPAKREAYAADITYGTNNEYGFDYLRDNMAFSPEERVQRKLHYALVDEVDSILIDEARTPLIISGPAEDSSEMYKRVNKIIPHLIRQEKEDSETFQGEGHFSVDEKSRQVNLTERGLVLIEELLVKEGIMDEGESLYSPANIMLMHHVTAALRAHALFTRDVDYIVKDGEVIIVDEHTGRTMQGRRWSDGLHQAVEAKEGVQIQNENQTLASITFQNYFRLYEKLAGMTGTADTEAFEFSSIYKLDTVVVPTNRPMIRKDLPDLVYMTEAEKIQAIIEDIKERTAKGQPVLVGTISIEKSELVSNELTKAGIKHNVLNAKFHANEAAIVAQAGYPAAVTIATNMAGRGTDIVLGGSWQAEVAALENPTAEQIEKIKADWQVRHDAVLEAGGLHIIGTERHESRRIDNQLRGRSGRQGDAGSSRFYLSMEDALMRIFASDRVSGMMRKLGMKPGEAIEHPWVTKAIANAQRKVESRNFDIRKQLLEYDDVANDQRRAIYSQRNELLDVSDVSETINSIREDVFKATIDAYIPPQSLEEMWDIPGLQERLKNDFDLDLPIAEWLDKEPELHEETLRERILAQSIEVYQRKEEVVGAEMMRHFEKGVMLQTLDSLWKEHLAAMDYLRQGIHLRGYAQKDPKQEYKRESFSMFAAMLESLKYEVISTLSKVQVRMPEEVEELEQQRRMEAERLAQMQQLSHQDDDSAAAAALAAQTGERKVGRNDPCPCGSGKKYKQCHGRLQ

| SMILES | Percent Effect [1] | Percent Effect [2] | Percent Effect [3] | Percent Effect [4] | Percent Effect (Trypanosoma cruzi) | Percent Effect [5] | Percent Effect [6] | Percent Effect (Homo sapiens) | Percent Effect [7] | Percent Effect [8] | Percent Effect [9] |
| --- | --- | --- | --- | --- | --- | --- | --- | --- | --- | --- | --- |
| Cc1cccc(NC(=O)CNC(=O)Cn2ncc(Cl)c(Cl)c2=O)c1C | -1.81% | 0% | 26% | 2.69% | -8.4% | 0% | 16.6% | 23.8% | 11.9% | -1.22% | 7.2% |
| O=C(c1ccncc1)N1CCC(c2nc(O)cc(-c3cccnc3)n2)C1 (stereo not given) | -0.62% | 21.3% | -34.2% | -1.55% | 3.74% | 26.8% | 8.55% | 17.1% | 8.51% | 11.5% | -5.75% |
| COc1ccccc1CN1CCC2(CC1)CC(Oc1ccccn1)CO2 (stereo not given) | -0.474% | 16% | -2.4% | -9.97% | 2.76% | 132% | 14.9% | -3.26% | 4.25% | 8.97% | -13.9% |
| CC(=O)NCC(=O)N1CCn2cc(CN3CCN(C)CC3)nc2C1 | -4.28% | 10.4% | -0.0716% | 14.9% | 7.57% | -1.38% | 6.16% | 9.49% | 8.6% | 16.1% | -0.16% |
| CC(=O)N(Cc1ncc(C)o1)C1CCN(Cc2noc(C)n2)C1 (stereo not given) | -3.16% | 26% | -5.5% | -2.16% | 6.76% | -3.16% | 11.9% | 1.88% | 8.57% | 30.6% | 2.25% |
| Cc1nc(CN2CCCC(N(C)CCc3ccncc3)C2)no1 (stereo not given) | 0.743% | 18.9% | -12.8% | -5.86% | -2.51% | 6.84% | 10.4% | 24.3% | 0% | 13.4% | 0.929% |
| C[S+]([O-])CCCNC(=O)c1cc(Br)c2c(c1)OCCO2 (stereo not given) | -5.04% | 10.7% | -5.08% | 28.9% | 5.55% | 48.4% | 2.62% | 8.03% | 2.73% | 13.6% | -7.44% |
| Cc1nc(CCNC(=O)C2CC(=O)N(C(C)(C)C)C2)sc1C (stereo not given) | -4.83% | 0% | -1.25% | 5.84% | -1.19% | -3.59% | 8.82% | -0.947% | 5.21% | 11.1% | -3.8% |
| O=C(NC(CO)CO)c1coc(COc2cccc(F)c2)n1 | -2.81% | 18.9% | 1.42% | 15.9% | 2.44% | 10.2% | 9.19% | -0.407% | 7.53% | 21% | -4.2% |
| CC(C)(C)OC(=O)N1CCCc2ccc(NCc3ncc[nH]3)cc21 | -8.07% | 2.6% | 1.02% | 4.72% | -4.03% | -11% | 4.66% | 7.74% | 1.07% | -3.7% | -0.00165% |
| O=c1[nH]c(CN(Cc2ccco2)C2CCCC2)nc2ccccc12 | -2.15% | 18.2% | 7.19% | 1.72% | 3.75% | 0.712% | 10.5% | 26.1% | 8.74% | 24.4% | -9.34% |
| CC(NCc1cccnc1)c1ccc(OCC(=O)NC2CC2)cc1 (stereo not given) | -4.57% | 1.27% | 10.2% | 0.488% | -2.15% | -0.215% | 12.2% | -0.549% | -2.08% | -2.53% | 4.29% |
| Cc1cn2c(n1)CCC(NC(=O)c1cnc(C)nc1C(C)C)C2 (stereo not given) | -4.68% | 10.4% | -12.2% | 12.9% | 3.23% | 1.9% | 3.48% | 1.24% | 10.5% | 18.8% | -16.9% |
| Cc1cc(C)nc(CCNC(=O)C(c2ccc(F)cc2)N(C)C)n1 (stereo not given) | 6.75% | 11% | 8.61% | 2.2% | -9.13% | -31.9% | 3% | 48.8% | 1.04% | 6.17% | -6.29% |
| CS(=O)(=O)N1CCC(Oc2ccc(C(=O)N3CCSCC3)cc2Cl)CC1 | -2.47% | 9.72% | 3.27% | 18.5% | 4.37% | -2.21% | 3.86% | 25.7% | 3.16% | 7.69% | -2.42% |
| c1coc(CN2CCCC3(COCCN(Cc4c[nH]nn4)C3)C2)c1 (stereo not given) | -3.44% | 8% | 2.62% | 8.5% | -0.193% | -23.1% | 10.9% | -4.99% | 7.29% | 10% | -7.03% |
| CC(C)c1ncncc1C(=O)N1CCCN(Cc2cccs2)CC1 | -1.81% | 16.2% | -2.92% | -2.71% | 8.08% | -6.47% | 6.46% | 5.27% | 6.93% | 18.3% | -5.18% |
| Cc1n[nH]c(C)c1C1CCCN1C(=O)CNC(=O)C(C)(C)C (stereo not given) | -0.905% | 8.22% | 0.299% | 14% | 2.74% | 20.9% | 11.5% | -2.46% | 0% | 5% | -4.49% |
| CCc1noc(C(C)N2CCN(Cc3ncc(C(C)(C)C)o3)CC2)n1 (stereo not given) | 1.4% | 28.9% | -4.2% | -2.15% | -3.38% | 0.383% | 15% | 26% | 3.43% | 9.76% | -10.7% |
| Cc1nc(CN2C(=O)COC3(CCN(Cc4nccs4)CC3)C2C)cs1 (stereo not given) | -1.57% | 0% | -5.34% | 5.68% | 4.56% | -4.39% | 2.48% | -3.19% | 6.25% | 13.6% | -5.58% |

— ChEMBL document CHEMBL3988442, “University of Dundee, Small-Polar-MMV Screening Library” (2021)
